Data: US20220289795, “EFFICIENT METHOD FOR PREPARING PPR PROTEIN AND USE OF THE SAME” (EditForce, Inc., published 2022)

Molecular target: T1, v3.1_PPR13 (Artificial Sequence)
T1 chain: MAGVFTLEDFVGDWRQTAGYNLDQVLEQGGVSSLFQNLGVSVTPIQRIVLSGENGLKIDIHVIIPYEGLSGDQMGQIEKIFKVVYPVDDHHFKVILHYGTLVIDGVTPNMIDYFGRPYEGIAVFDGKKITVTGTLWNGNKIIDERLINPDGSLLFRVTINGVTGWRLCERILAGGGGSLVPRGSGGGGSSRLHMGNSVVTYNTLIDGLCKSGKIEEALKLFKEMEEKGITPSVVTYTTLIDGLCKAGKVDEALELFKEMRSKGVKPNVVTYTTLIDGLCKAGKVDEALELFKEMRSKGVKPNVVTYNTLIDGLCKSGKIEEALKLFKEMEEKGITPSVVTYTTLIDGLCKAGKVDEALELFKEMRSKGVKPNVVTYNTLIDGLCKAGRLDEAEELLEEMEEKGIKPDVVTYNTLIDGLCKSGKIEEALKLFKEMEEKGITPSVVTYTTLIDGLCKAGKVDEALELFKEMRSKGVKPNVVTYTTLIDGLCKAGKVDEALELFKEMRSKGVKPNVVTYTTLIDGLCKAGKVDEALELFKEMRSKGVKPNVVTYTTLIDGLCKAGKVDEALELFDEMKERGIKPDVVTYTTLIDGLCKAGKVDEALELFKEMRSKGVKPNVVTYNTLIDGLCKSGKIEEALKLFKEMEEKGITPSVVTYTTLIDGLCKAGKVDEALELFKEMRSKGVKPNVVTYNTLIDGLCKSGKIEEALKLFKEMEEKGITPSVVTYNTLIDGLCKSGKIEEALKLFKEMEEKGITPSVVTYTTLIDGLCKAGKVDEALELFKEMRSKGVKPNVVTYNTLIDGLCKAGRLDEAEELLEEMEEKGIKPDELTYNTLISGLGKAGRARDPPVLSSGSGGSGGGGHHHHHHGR
Experiment: RPB-ELISA
Settings: tags: N-terminal luciferase, C-terminal 6xHis; label: 5'-biotin; ssRNA
Experimental: RNA probes consisting of a designed 30-base sequence containing 18 bases of the target sequence and modified by biotinylation at the 5′ end (RNA_1, RNA_2, RNA_3, RNA_4, and RNA_5, SEQ ID NOS: 61 to 65) were synthesized (Grainer). To a streptavidin-coated plate (Thermo fisher), the 5′-end biotinylated RNA probes were added, reaction was allowed at room temperature for 30 minutes, and the plate was washed with a lysis buffer (20 mM Tris-HCl, pH 7.6, 150 mM NaCl, 5 mM MgCl₂, 0.5% NP-40, 1 mM DTT, 0.1% BSA). For background measurement, wells to which RNA was not added, but 100 μL of the lysis buffer, 1 μL of 100 mM DTT, and 1 μL of 40 unit/4 RNase inhibitor (Takara, 2313A) were added were also prepared. Then, 200 μL of a blocking buffer (20 mM Tris-HCl, pH 7.6, 150 mM NaCl, 5 mM MgCl₂, 0.5% NP-40, 1 mM DTT, 1% BSA) was added, and the plate surface was blocked at room temperature for 30 minutes. Then, 100 μL of E. coli lysate containing luciferase-fused PPR protein having a luminescence level of 1.5×10⁸ LU/μL was added to each well, and the binding reaction was allowed at room temperature for 30 minutes. The well was washed 5 times with 200 μL of a washing buffer (20 mM Tris-HCl, pH 7.6, 150 mM NaCl, 5 mM MgCl₂, 0.5% NP-40, 1 mM DTT). […] The background (luminescence signal value obtained with adding the PPR protein and without adding RNA) was subtracted from the luminescences of the samples to which a solution containing each RNA and PPR protein was added, and the obtained values were used as the binding powers between the PPR protein and RNA.
By using the V3.1 motif, PPR proteins for the same 23 kinds of target sequences were similarly prepared (SEQ ID NOS: 411 to 433 for the nucleotide sequences, and SEQ ID NOS: 434 to 456 for the amino acid sequences), and bindings of all the combinations were analyzed by using RPB-ELISA. The experimental method was the same as that used in Example 3.

How did the binding signal turn out when GGUUAGAGAUACAGUGUG was run?
The binding signal was 20.6 log2 luminescence.
